Source: the supplement of paper PMC11732987, “Enantioselective OTUD7B fragment discovery through chemoproteomics screening and high-throughput optimisation” (Communications Chemistry, 2025)
Values without a mark were called inactive.

What was measured:
Test in all cases: log2 ratio of Biotin-Ahx-Ub-VS probe labelling (fragment/DMSO); higher = less target engagement (more negative = stronger competition), active = hit call of the paper (q ≤ 0.05, log2 ratio ≤ -1)
Conditions in all cases: compound concentration: 200 uM; treatment time: 3 h
OTUD6B = target: T1, OTUD6B (UniProt Q8N6M0)
T1 sequence (whole entry): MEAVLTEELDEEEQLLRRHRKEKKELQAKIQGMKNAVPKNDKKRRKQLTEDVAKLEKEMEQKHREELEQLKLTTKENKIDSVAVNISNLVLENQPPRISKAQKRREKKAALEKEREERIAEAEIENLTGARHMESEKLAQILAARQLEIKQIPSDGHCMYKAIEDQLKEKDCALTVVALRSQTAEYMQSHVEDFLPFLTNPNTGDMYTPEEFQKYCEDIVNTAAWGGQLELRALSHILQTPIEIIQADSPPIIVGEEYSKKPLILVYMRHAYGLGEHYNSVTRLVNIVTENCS
Method in brief: (§1)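 HEK293T lysate, 495 µg per sample in Tris/CHAPS/IGEPAL buffer with protease inhibitors, was treated in triplicate with fragment at 200 µM or vehicle for 3 h and then with Biotin-Ahx-Ub-VS at 0.5 µM final for 1 h. Labelled DUBs were NeutrAvidin-enriched, digested with LysC and trypsin, and run by diaPASEF LC-MS/MS. Spectronaut label-free quantities were global-median-normalised, and values are average log2 fragment/vehicle ratios by unpaired t-test on proteins with ≥2 unique peptides.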

OTUD7B = target: T2, OTUD7B (UniProt Q6GQQ9)
T2 sequence (whole entry): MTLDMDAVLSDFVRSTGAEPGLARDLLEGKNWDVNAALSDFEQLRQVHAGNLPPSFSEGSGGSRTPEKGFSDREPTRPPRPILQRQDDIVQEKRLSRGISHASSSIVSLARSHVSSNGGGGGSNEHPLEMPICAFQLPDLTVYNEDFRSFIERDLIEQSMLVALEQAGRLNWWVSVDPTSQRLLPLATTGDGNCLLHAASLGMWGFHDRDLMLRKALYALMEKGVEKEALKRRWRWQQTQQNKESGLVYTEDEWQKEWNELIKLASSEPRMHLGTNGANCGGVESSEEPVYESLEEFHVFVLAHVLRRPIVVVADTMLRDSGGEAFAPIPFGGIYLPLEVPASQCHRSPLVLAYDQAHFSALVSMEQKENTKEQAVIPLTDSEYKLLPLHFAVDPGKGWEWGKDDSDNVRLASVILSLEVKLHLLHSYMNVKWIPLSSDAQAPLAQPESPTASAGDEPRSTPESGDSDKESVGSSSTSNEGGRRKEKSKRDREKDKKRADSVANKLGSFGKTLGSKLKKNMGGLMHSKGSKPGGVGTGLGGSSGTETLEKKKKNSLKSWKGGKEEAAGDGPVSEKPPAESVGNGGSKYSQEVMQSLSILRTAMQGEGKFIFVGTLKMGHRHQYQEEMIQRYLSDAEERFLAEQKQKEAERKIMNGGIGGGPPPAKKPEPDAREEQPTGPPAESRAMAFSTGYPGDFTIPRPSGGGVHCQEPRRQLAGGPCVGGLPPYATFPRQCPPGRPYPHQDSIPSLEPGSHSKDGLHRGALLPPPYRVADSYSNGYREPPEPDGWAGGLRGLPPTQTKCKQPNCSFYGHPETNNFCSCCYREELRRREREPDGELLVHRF
Method in brief: as §1

PRPF8 = PRPF8 (UniProt Q6P2Q9)
Method in brief: as §1

PSMD7 = target: T3, PSMD7 (UniProt P51665)
T3 sequence (whole entry): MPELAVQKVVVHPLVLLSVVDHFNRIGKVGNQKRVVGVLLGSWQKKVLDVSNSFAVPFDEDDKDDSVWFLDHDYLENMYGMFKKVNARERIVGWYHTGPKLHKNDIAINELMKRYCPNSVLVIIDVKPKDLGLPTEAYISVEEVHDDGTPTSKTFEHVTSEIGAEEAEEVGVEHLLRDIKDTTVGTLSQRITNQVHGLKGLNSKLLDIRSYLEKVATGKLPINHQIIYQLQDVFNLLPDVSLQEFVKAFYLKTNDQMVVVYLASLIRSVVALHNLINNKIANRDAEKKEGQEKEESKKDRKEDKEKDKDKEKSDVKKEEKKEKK
Method in brief: as §1

UCHL1 = UCHL1 (UniProt P09936)
Method in brief: as §1

UCHL3 = target: T4, UCHL3 (UniProt P15374)
T4 sequence (whole entry): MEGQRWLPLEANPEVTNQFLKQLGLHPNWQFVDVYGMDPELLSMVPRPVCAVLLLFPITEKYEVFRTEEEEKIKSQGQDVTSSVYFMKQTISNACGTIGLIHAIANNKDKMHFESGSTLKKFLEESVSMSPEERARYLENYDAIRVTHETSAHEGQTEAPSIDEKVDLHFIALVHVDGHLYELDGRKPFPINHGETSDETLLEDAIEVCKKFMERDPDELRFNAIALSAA
Method in brief: as §1

UCHL5 = target: T5, UCHL5 (UniProt Q9Y5K5)
T5 sequence (whole entry): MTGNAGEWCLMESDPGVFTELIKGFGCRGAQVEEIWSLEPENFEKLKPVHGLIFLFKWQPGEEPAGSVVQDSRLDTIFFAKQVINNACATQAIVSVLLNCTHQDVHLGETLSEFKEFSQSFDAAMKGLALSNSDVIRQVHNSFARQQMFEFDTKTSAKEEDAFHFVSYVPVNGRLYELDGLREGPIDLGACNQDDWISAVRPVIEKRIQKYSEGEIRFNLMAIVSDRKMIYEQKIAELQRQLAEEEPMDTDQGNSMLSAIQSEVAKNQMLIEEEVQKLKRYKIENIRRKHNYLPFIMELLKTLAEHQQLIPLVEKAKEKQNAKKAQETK
Method in brief: as §1

USP10 = USP10 (UniProt Q14694)
Method in brief: as §1

USP15 = target: T6, USP15 (UniProt Q9Y4E8)
T6 sequence (whole entry): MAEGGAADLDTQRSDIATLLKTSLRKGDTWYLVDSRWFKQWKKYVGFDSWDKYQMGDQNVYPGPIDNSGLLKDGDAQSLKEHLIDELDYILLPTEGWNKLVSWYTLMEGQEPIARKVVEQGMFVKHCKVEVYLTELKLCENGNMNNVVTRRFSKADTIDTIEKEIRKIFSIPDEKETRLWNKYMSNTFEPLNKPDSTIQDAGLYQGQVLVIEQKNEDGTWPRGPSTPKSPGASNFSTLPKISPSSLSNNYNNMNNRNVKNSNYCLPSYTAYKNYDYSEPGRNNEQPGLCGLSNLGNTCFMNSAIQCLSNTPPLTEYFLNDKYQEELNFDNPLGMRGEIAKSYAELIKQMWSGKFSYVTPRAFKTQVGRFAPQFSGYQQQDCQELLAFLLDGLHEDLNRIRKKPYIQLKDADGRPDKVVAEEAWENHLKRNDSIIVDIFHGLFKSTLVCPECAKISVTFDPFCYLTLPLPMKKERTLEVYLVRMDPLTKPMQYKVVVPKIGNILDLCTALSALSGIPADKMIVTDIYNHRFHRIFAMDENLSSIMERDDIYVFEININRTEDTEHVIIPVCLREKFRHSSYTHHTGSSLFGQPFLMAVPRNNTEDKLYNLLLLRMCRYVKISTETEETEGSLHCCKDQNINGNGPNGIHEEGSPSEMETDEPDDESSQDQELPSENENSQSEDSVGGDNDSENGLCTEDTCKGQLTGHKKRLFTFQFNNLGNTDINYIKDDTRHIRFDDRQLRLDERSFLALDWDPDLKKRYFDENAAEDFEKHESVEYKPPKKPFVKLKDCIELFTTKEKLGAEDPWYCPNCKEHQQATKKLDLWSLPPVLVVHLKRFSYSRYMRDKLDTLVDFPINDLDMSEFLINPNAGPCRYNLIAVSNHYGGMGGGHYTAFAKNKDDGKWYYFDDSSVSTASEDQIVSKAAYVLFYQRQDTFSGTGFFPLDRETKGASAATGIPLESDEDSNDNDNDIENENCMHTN
Method in brief: as §1

USP16 = USP16 (UniProt Q9Y5T5)
Method in brief: as §1

Sequence of USP10 (Q14694 whole entry): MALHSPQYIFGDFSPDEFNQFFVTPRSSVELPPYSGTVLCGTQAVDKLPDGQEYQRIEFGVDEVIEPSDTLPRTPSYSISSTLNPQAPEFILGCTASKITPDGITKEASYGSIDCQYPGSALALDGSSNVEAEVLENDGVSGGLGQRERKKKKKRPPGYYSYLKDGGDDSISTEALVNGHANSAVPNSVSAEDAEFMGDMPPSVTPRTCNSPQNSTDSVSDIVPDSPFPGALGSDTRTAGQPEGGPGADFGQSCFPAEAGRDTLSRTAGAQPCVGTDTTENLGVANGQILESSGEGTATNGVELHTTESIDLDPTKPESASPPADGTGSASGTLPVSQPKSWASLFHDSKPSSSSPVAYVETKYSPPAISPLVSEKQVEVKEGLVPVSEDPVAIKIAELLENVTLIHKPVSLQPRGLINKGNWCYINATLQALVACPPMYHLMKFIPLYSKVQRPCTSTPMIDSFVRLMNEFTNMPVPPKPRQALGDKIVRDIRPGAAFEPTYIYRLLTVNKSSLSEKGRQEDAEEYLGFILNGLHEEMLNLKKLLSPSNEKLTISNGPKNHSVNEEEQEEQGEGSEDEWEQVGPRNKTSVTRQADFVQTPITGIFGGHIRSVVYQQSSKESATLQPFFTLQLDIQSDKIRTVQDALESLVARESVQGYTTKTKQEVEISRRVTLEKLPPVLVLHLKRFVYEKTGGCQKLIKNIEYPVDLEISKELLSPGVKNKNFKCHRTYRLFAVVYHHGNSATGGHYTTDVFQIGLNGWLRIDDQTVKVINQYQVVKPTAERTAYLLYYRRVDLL
Sequence of USP16 (Q9Y5T5 whole entry, looked up): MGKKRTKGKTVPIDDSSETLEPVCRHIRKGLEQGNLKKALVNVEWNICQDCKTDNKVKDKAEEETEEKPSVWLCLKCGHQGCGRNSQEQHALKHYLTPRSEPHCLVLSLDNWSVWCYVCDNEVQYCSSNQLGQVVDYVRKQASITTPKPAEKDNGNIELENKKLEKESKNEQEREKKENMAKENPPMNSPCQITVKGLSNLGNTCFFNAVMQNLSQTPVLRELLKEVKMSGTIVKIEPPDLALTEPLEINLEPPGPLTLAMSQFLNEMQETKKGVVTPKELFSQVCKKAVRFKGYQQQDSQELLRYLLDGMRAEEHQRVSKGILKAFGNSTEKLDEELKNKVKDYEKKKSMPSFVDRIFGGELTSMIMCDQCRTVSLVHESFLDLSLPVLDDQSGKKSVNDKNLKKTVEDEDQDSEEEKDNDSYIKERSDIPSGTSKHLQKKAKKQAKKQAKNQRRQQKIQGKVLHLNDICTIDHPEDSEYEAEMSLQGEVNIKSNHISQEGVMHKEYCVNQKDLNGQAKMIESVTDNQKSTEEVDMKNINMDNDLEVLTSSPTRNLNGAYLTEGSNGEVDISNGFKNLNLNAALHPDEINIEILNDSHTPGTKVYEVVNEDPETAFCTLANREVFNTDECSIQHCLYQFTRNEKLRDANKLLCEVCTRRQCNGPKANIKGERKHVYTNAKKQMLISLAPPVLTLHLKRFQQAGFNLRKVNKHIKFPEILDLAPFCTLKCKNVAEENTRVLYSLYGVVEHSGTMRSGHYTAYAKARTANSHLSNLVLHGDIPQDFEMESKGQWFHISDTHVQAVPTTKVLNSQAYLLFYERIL
Sequence of UCHL1 (P09936 whole entry, looked up): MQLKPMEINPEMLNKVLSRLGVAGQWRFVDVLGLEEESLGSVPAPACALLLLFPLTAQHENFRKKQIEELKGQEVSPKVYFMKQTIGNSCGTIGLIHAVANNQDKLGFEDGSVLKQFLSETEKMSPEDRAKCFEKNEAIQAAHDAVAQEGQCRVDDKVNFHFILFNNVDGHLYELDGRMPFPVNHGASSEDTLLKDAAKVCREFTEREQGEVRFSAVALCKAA

## O=C(CCl)NC(Cn1ccccc1=O)c1ccccc1 (stereo not given)
OTUD6B
  log2 ratio of Biotin-Ahx-Ub-VS probe labelling: 0.102
OTUD7B
  log2 ratio of Biotin-Ahx-Ub-VS probe labelling: -0.332
PRPF8
  log2 ratio of Biotin-Ahx-Ub-VS probe labelling: -0.224
PSMD7
  log2 ratio of Biotin-Ahx-Ub-VS probe labelling: -0.094
UCHL1
  log2 ratio of Biotin-Ahx-Ub-VS probe labelling: -1.61 (active)
UCHL3
  log2 ratio of Biotin-Ahx-Ub-VS probe labelling: 0.233
UCHL5
  log2 ratio of Biotin-Ahx-Ub-VS probe labelling: -0.175
USP10
  log2 ratio of Biotin-Ahx-Ub-VS probe labelling: -0.0324
USP15
  log2 ratio of Biotin-Ahx-Ub-VS probe labelling: -0.0415
USP16
  log2 ratio of Biotin-Ahx-Ub-VS probe labelling: -0.972
